Bioassay records as filed in PubChem BioAssay.
HT1080NT lethal – kills 2HG-producing HT-1080-NT fibrosarcoma cells; HT-1080-NT fibrosarcoma viability, CellTiter-Glo ATP luminescence, 48 h; Potency, µM (series often up to 46.1 µM), without a hit: at the top dose activity, negative = less viability, actives largely listed as cytotoxic; actives 1.6% (n = 360,000); AID 686970;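 note: NT is the 2HG producing partner of a matched IDH1 knockdown line; potency is the fitted concentration of half-maximal effect; 0% = DMSO-treated cells and -100% = media-only wells without cells; nearly all actives have a fitted effect of over 55% in size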
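Viability of the 2HG-overproducing fibrosarcoma line after 48 hours of compound exposure at 37 degrees C was determined by luminescence with CellTiter-Glo, and concentration-effect curves were then fitted and categorized.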
DT40 TDP1 no CPT – qHTS for Inhibitors of human tyrosyl-DNA phosphodiesterase 1 (TDP1): qHTS in cells in absence of CPT | DT40 Tdp1-/- hTDP1 cells, no CPT, ATP luminescence, 48 h | Potency, µM (doses to about 46.2 µM), inactives show at the highest dose activity change, negative = growth inhibition, usual class: inhibitors | actives 15% (n = 420,000) | AID 686978, 2013; note: potency is the fitted concentration of half-maximal effect; nearly all actives have a fitted effect of over 55% in size
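Luminescent ATP content (CellTiter-Glo) served as the growth readout. Knockout chicken DT40 cells expressing human TDP1 were exposed to compounds without camptothecin for a minimum 48 hr at 37 °C.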
IL1B secr inh – inhibitors of inflammasome signaling (IL-1 beta secretion). actives 4.7% (n = 360,000). activity change, % at 57.5 µM. AID 743279. THP-1 LPS/ATP IL-1B secretion, AlphaLISA, 16 h; active compounds read low; in the data active = activity change below about -50%; inconclusive = mostly about -30% to -49%
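THP-1 cells pretreated 1 hr with compounds (up to 57.5 uM final), then stimulated with LPS (250 ng/mL final) plus ATP (1.25 mM final); secreted IL-1B measured by AlphaLISA after 16 hr, decreased signal indicating inhibition.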
HT1080 IDH1KD tx – kills HT-1080 cells with IDH1 knockdown | HT-1080 IDH1 knockdown viability, ATP luminescence, 48 h | Potency, µM (titrated, usually from 46.1 µM), inactives show at the top dose activity, negative = toxicity, usual class: cytotoxic | actives 2% (n = 360,000) | AID 686971;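 note: potency is the fitted concentration of half-maximal effect; 0% = DMSO wells and -100% = cell-free medium wells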
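After a 2 h attachment period, IDH1KD HT-1080 cells took pin-transferred compound for 48 h at 37 °C; ATP-based luminescence after 10 min room-temperature reagent incubation reported viability.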
DT40 TDP1 CPT – growth inhibition of DT40 Tdp1-/-;hTDP1 cells with camptothecin (screen for TDP1 inhibitors); Potency, µM (top dose mostly 46.2 µM), inactives show at the top dose activity change, negative = growth inhibition, hits mostly inhibitors; chicken DT40 Tdp1-/-;hTDP1 cells + 20 nM CPT, ATP luminescence, 48 h; AID 686979; actives 12% (n = 420,000); note: potency is the fitted concentration of half-maximal effect; nearly all actives have a fitted effect of over 55% in size
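Chicken DT40 Tdp1-/- cells complemented with human TDP1, 400 cells/well, exposed to compounds plus 20 nM camptothecin for at least 48 h at 37 C; viability read as ATP content by CellTiter-Glo luminescence.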
* = called active by the depositor; ? = inconclusive; / = no result shown; ! = not active in a repeat; [ ] = another dose, or the depositor's remark. Only some compounds are listed: those with a hit (about 19% of all), similar ones and a draw of the others. Unless noted, calls come from the whole dose curve; as a rule, active = well fitted curve in the direction sought with a large enough effect; inconclusive = small, poorly fitted or top-dose-only effect, or another doubt; inactive = no such curve, though single readings can be large; an effect the other way counts as inactive or inconclusive. Unless noted, % is set by controls: 0 for no effect and ±100 for the full control effect.

SMILES	HT1080NT lethal	DT40 TDP1 no CPT	IL1B secr inh	HT1080 IDH1KD tx	DT40 TDP1 CPT
CC[n+]1c(/C=C2\C=C(C)CC(C)(C)C2)sc2ccccc21	?	2.3µM*	-60*	?	0.65µM*
CC(=O)[C@@H]1[C@@H](C(=O)c2ccccc2)[C@]2(C(=O)Nc3ccccc32)[C@H]2C=Cc3cc(F)ccc3N12	-25%	18µM*	0	-18%	23µM*
CC1(C(=O)NCc2cccs2)CCN1C(=O)Cc1ccc(Cl)cc1Cl (stereo unspecified)	-8%	?	5	-8%	?
O=C(NCc1nc2ccccc2[nH]1)C1=C[C@@H](c2ccccc2)C[C@@H](OCCCCO)O1	-15%	?	2	-2%	10%
Cc1nc(SCC(=O)Nc2ccc3c(c2)OCO3)c(C#N)c2c1CCCC2	-1%	18µM*	-22	-6%	21µM*
CC(=O)c1cc2c(cc1N/C(=N/S(=O)(=O)c1ccc(C)cc1)c1ccccc1)OCO2	12%	?	-15	7%	23µM*!
Cc1ccc2c(c1)C(O)(C1COC(C)(C)CC1=O)C(=O)N2C (stereo unspecified)	14%	3.3µM*	40	23%	5.2µM*
CCC(C)(C)NC(=O)C(c1ccc(OC)cc1)N(C(=O)CCC(=O)Nc1cc(C)on1)c1ccc2c(c1)OCCO2 (stereo unspecified)	?	?	-8	-21%	?
CCOc1ccc(CCNc2nc3ccccc3n3cnnc23)cc1OCC	-13%	18µM*	5	-3%	?
Cc1ccc(S(=O)(=O)CC(=O)N(C)C)cc1	23%	4%	6	9%	13%
COc1cc(OC)c(NS(=O)(=O)c2ccc3c(c2)NC(=O)CO3)cc1Cl	-2%	?	0	-12%	18µM*
S=c1nc(-c2ccccc2)[nH]c2ccccc12	-21%	-25%	10	-12%	?
O=C(CC(CC(=O)c1ccc(Br)cc1)c1cccnc1)c1ccc(Br)cc1	?	15µM*	10	13%	15µM*
Cc1nc2nc3c(cn2n1)C(=O)CCC3	1%	-6%	0	3%	2%
CCOC(=O)c1ccc(NC(=O)CC2OCCN(CC)C2=O)cc1 (stereo unspecified)	-5%	13µM*	3	9%	18µM*
CC1CC(=O)Nc2ccccc2N1C(=O)CSc1ncnc2sccc12 (stereo unspecified)	1%	5%	4	9%	13%
Oc1cccc(CN2CCOCC2)c1O	14%	?	-5	6%	26µM*
Cc1cccc(C)c1NC(=O)C(c1cccc2ccccc12)n1c(=O)c(-c2cc3ccccc3[nH]2)nc2ccccc21 (stereo unspecified)	-10%	9.2µM*	54	-8%	13µM*
CCOc1ccccc1NC(=O)c1c(NC(=O)COc2ccc(Cl)cc2)sc2c1CCCCC2	/	-1%	/	/	-4%
CN(C(=O)COC(=O)CN1C(=O)C2CC=CCC2C1=O)c1ccccc1 (stereo unspecified)	-2%	-9%	13	-2%	-6%
CCCCC(=O)N1CCc2cc(OC)c(OC)cc2C1COc1ccc(OC)cc1 (stereo unspecified)	/	21µM*	/	/	16µM*
COc1ccc(C(=O)N2CCN(C(C)=O)CC2)cc1S(=O)(=O)N1CCOCC1	1%	-2%	-13	10%	25%
Oc1ccccc1-c1nc(NC2CCCC2)c2ccccc2n1	?	-24%	-12	?	2%
COc1ccc(OC)c(NC(=O)C2(C)CCN2CCc2ccccc2)c1 (stereo unspecified)	?	16µM*	16	?	23µM*
Cc1nn(-c2ccc(N3CCOCC3)nn2)c(C)c1CCC(=O)NCc1ccc(Cl)cc1	/	-18%	/	/	?
SMILES	HT1080NT lethal	DT40 TDP1 no CPT	IL1B secr inh	HT1080 IDH1KD tx	DT40 TDP1 CPT
COc1ccc(CN2C[C@H]3CON(C)[C@H]3C[C@H]2c2ccc(-c3ccccc3)cc2)cc1	-16%	?	-2	-18%	?
COc1ccc(CC2C(=O)NC(C)C(=O)N(C)C3Cc4ccc(cc4)Oc4cc(ccc4O)CC(C(=O)NC(C)C(=O)NC(C)C(=O)N2C)N(C)C3=O)cc1 (stereo unspecified)	0.33µM*	0.16µM*	-100*	0.16µM*	0.018µM*
COc1cc(C(=O)NCCC(=O)NC2CCCc3ccccc32)cc(OC)c1OC (stereo unspecified)	4%	-12%	26	-7%	3%
Cc1ccc(S(=O)(=O)c2nc(NN(C)C)sc2Cl)cc1	-6%	?	6	-23%	-19%
C=CCN(CCNP(=O)(OCC)OCC)CP(=O)(OCC)OCC	8%	-10%	19	12%	-10%
CCOc1ccc2c(c1)sc(N)[n+]2Cc1cc(C)cc2cccnc12	6.5µM*	1µM*	-92*	3.3µM*	1µM*
Cc1cccc(-n2cnc3cc(C(=O)NCCN4CCOCC4)ccc32)c1	5%	-25%	?	15%	-14%
CN(CC(=O)NC1CC(C)(C)NC(C)(C)C1)S(=O)(=O)c1ccc(Br)cc1	-2%	-3%	-12	-1%	0%
C[C@H]1CN([C@@H](C)CO)C(=O)CCCn2cc(nn2)CO[C@@H]1CN(C)S(=O)(=O)c1ccc(Oc2ccccc2)nc1	0%	-39%	0	1%	-39%
COc1ccc2cc(Br)ccc2c1CC(=O)NCCCN1CCOCC1	-24%	?	?	-5%	-22%
Cn1cc(-c2nc3cncnc3n(CCN)c2=O)c2ccccc21	/	16µM*	/	/	23µM*
Nc1cnc(Nc2ccc(Br)cc2)nc1N	5%	15µM*	-7	-1%	?
CCOC(=O)C1(CCOc2ccccc2)CCN(Cc2ccc(OCC)c(CO)c2)CC1	?	18µM*	-24	-22%	15µM*
O=C(NCc1cccc(F)c1)c1cccc2c1C(=O)c1ccc(N3CCC(Cc4ccccc4)CC3)cc1S2(=O)=O	27%	?	-4	0%	-10%
CCc1ccccc1NC(=O)c1noc(C(C)C)c1[N+](=O)[O-]	?	?	?	?	15µM*
CC(C)(C)NC(=O)NC(=O)CN1CCN(c2ncc(C(F)(F)F)cc2Cl)CC1	-2%	18µM*	7	2%	?
